# Source: PubChem (National Center for Advancing Translational Sciences (NCATS))
# CHX counter = affects cycloheximide protein synthesis inhibition readout, counter-screen | cell reporter, cycloheximide protein synthesis inhibition counterscreen | max response, % | hit rate 12% among 300,000; in the data active means max response mostly above about 13%, no sharp cut-off; inactive means mostly below about 14%; further: read at 38.3 µM for the half of the compounds with a filed dose; 0% is about no effect
# SARS PLpro yeast = blocks SARS-CoV papain-like protease in a yeast assay. S. cerevisiae expressing SARS-CoV PLpro, growth rescue. Potency, µM (highest dose often 32.9 µM), without a hit: at the highest dose activity, positive = growth rescue, actives largely listed as activators. hit rate 0.19% among 330,000. AID 485353; further: potency means the concentration at half of the fitted maximal effect; 0% is about no effect; nearly all actives have a fitted effect of over 55% in size
# Shiga inhibitor = blocks Shiga toxin action in Vero cells; AID 2315; Vero cells, Shiga toxin protein synthesis inhibition reporter; inhibition, % at 38.7 µM; hit rate 9.2% among 290,000; in the data active means inhibition mostly above about 28%, no sharp cut-off; inactive means mostly below about 43%; further: 0% is about no effect
# Pf growth 48h = P. falciparum growth inhibition at 48 hours (one generation). P. falciparum luciferase growth in erythrocytes, 48 h. Potency, µM (top dose mostly 28.7 µM), without a hit: at the top dose activity change, negative = inhibition, hits mostly inhibitors. hit rate 5.9% among 310,000. AID 504832; active means well fitted inhibition curve with a large enough effect; inconclusive means small, poorly fitted or top-dose-only effect, or another doubt; inactive means no such curve, though single readings can be large or run the other way; further: potency means the concentration at half of the fitted maximal effect; on the % scale 0 is the no-effect control and ±100 the full control effect
#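 Luminescence readout; reporter = integrated firefly luciferase in P. falciparum. RBC culture at 2% hematocrit, 0.1% parasitemia final, 37 C/5% CO2; decreased signal taken as growth inhibition.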
# Pf growth 96h = inhibits malaria parasite growth, 96 h; P. falciparum luciferase reporter growth, 96 h; hit rate 6.9% among 320,000; AID 504834; Potency, µM (top dose mostly 28.7 µM), for the others: top-dose activity change, negative = inhibition, most hits filed as inhibitors; active means well fitted inhibition curve with a large enough effect; inconclusive means small, poorly fitted or top-dose-only effect, or another doubt; inactive means no such curve, though single readings can be large or run the other way; further: potency means the concentration at half of the fitted maximal effect; on the % scale 0 is the no-effect control and ±100 the full control effect
#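 Two-generation exposure (96 h) targets delayed-death phenotype. Reporter parasites carrying integrated firefly luciferase, in red cells at 2% hematocrit and 0.05% parasitemia final, kept at 37 C, 5% CO2; luminescence loss indicates inhibition.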
# NS1 function inh = inhibitors of influenza NS1 protein function | Potency, µM (highest dose often 46.1 µM), for inactives: at the highest dose activity, positive = more growth | hit rate 0.4% among 270,000 | AID 2326; further: potency means the concentration at half of the fitted maximal effect; actives are rising curves; nearly all actives have a fitted effect of over 50% in size
#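 Read-out: OD600 growth recovery of NS1-expressing budding yeast. Cells grown overnight at 30C in -URA glucose medium, washed, resuspended and diluted 1:100 in 2% galactose assay medium, pH 6.0. Same strain lacking NS1 served as positive control.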
# * = called active by the depositor; u = inconclusive; x = no result given; + = active, no number. Sampled rows, rich in hits. Any-hit rate of the full collection: about 21%. Unless noted, the call rests on the fitted dose curve.
SMILES,CHX counter,SARS PLpro yeast,Shiga inhibitor,Pf growth 48h,Pf growth 96h,NS1 function inh
CN1CCN(c2ccc(NC(=O)c3ccccc3Br)cc2)CC1,18*,4%,+,91%,0%,-11%
Cc1ccccc1CC(=O)NC1CCCCCC1,5,1%,9,0%,u,4%
C=CCNC(=O)c1ccccc1NC(=O)C1COc2ccccc2O1 (stereo unspecified),5,0%,4,u,u,6%
CN(C)C(=O)C1C2NC(=S)N(c3cccc(Cl)c3)C1(C)Oc1ccc(Cl)cc12 (stereo unspecified),-10,23%,-5,-70%,u,x
CCCS(=O)(=O)N1CCCC(C(=O)Oc2ccc(C)c(C)c2)C1 (stereo unspecified),1,-9%,-5,1%,-5%,7%
O=c1cc(/C=C/c2c(F)cccc2Cl)[nH]c2ccccc12,54*,-12%,63*,0.93µM*,6%,-12%
CCOc1ccccc1NC(=O)c1oc2ccccc2c1NC(=O)C1CCCO1 (stereo unspecified),8,6%,22,u,61%,x
CCn1cnc2cc(NCc3ccc(Br)cc3)ccc21,40*,-2%,67*,36%,22%,-10%
CC(=O)c1cc(CN2CCN(Cc3ccccc3)C(CCO)C2)cs1 (stereo unspecified),0,0%,10,40%,u,-1%
CSc1ccc(NS(=O)(=O)c2ccc(-n3cnnn3)cc2)cc1,5,4%,-21,u,u,12%
Cc1cc(C)n(-c2nnc(NC34CC5CC(CC(C5)C3)C4)nn2)n1,37*,-31%,21*,3.3µM*,2.9µM*,3%
Cc1ccc(-c2csc(/C(C#N)=C(\O)CCl)n2)cc1,33*,-2%,93*,58%,27%,x
O=C(COC(=O)c1ccccc1)Nc1ccccc1Br,40*,0%,65*,0%,5%,2%
Cc1ccc(S(=O)(=O)NCCC(=O)N2CCC(C)CC2)cc1,x,7%,x,1%,-9%,x
CCc1ccc2nc(N3CCN(C)CC3)c(C#N)cc2c1,22*,4%,17*,17%,u,2%
COc1ccc(CNC(=O)Cc2cn(C)c3ccccc23)c(OC)c1,7,-2%,26,12%,-10%,-30%
COc1ccc(CCC(=O)N2CCc3ccccc32)cc1,41*,8%,133*,135%,56%,-56%
N#C/C(=C(/O)CN1CCOCC1)c1nc(-c2ccccc2)cs1,-3,2%,2,x,u,10%
Cc1cc(=O)[nH]c(SCCc2ccccc2)n1,-4,0%,-6,15%,53%,6%
COc1ccc(-c2coc(CCC(=O)N3CCN(c4cc(C)ccc4C)CC3)n2)cc1,x,22%,x,x,x,x
CCc1ccccc1NC(=O)NC1CCCCC1,14*,u,13,x,u,5%
Cc1c(Cl)cccc1-c1ccc(/C=N/n2cnnc2)o1,-3,-16%,-15,x,8.3µM*,-79%
Cc1c(C(=O)N2CC3(CC(c4cccc(NC(=O)CC(c5ccccc5)c5ccccc5)c4)=NO3)C[C@@H]2C(N)=O)cc([N+](=O)[O-])cc1[N+](=O)[O-] (stereo partly specified),-3,4%,-7,12µM*,u,11%
CCc1ccc2nc(NC(=O)CSCc3c(C)noc3C)sc2c1,21*,5%,68*,2%,30%,-15%
CCc1nnc(NC(=O)CSc2nnc(CNC(=O)c3cc(OC)c(OC)c(OC)c3)o2)s1,17,-1%,96*,u,u,x
Cc1ccc(NC(=O)CSc2nnc(C)n2C2CC2)cc1S(=O)(=O)N1CCOCC1,x,2%,x,-31%,u,x
CCc1noc(C)c1C(=O)Nc1ccc(S(=O)(=O)N2CCC(C)CC2)cc1,x,-5%,x,u,u,x
O=[N+]([O-])c1ccc(N=Cc2sc3ccccc3c2O)cc1,43*,-18%,108*,10%,33%,0%
Cn1cc(C(=O)N/N=C/C2=C(N3CCOCC3)C(=C\c3ccccc3)/CC2)ccc1=O,-2,-30%,35,14%,u,11%
CCCCC(=O)N(CCOC)c1nnc(-c2ccc(OC)cc2)s1,2,2%,23,-20%,x,-10%
